Compound activity deposited in PubChem BioAssay by several laboratories.
S1P3 antag: antagonists of human S1P3 receptor; inhibition, % at 4.98 µM; Q99500; actives 0.27% (n = 170,000); AID 485; CHO S1P3 NFAT-BLA reporter, FRET fluorescence, antagonist mode;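 active = inhibition above the plate cutoff, the mean inhibition of test wells on that plate plus 3 SD, cut at about 28% in these data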;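 note: cells challenged with S1P at its EC80 of 0.8 µM; blue over green emission ratio from cleaved BLA substrate after 4 h stimulation; 0% = S1P-stimulated wells and 100% = unstimulated DMSO-only wells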
Target sequence (Q99500 whole entry, looked up): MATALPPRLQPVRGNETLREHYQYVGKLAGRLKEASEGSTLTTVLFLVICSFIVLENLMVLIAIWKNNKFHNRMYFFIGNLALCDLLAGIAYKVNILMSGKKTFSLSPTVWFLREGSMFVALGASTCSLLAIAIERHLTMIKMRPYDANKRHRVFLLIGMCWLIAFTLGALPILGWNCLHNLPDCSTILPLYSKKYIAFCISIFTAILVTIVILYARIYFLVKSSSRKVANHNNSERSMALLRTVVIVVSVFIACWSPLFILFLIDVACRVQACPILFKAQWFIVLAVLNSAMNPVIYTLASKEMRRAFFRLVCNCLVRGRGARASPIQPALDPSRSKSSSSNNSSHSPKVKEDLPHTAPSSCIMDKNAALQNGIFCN
S1P4 antagonist: antagonists of human S1P4 receptor. O95977. S1P4-expressing cells, antagonist mode, reporter read-out. inhibition, % at 4.98 µM. actives 0.26% (n = 220,000). AID 1510; in the data active = inhibition above about 29%;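 note: 0% = wells stimulated with agonist and 100% = vehicle wells without agonist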
EP2 modulator: EP2 receptor (human) modulation | actives 0.83% (n = 260,000) | AID 940 | EP2-expressing cells, cAMP HTRF FRET, PGE2 co-stimulation | P43116 | induction, % at 25 µM;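 active = compounds whose cAMP rise, as percent of the full-agonist control response, exceeds 60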;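 note: rat C6 glioma line stably carrying human EP2 under a CMV promoter; the protocol text gives 20 µM as final concentration; 100% = response of wells given 1 µM PGE2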
Pf gametocyte: inhibitors of late stage P. falciparum gametocyte viability. AID 743093. P. falciparum stage V gametocytes, ATP luminescence, 24 h. inhibition, % at 10.9 µM. actives 0.065% (n = 150,000);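 active = inhibition above the mean plus 3 SD of compounds within the control limits, set per campaign, cut at about 38% in these data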;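 note: 0% = DMSO wells and 100% = medium only without gametocytes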
S1P4 ag: agonists of human S1P4 receptor; S1P4-expressing cell line, agonist reporter assay; activation, % at 4.98 µM; actives 0.35% (n = 220,000); AID 1509; in the data active = activation above about 11%;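 note: 0% = DMSO vehicle and 100% = reference agonist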
EP2 antag: inhibitors of human EP2 prostaglandin E2 receptor; P43116; C6 glioma cells expressing human EP2, cAMP TR-FRET; cells stimulated with saturating PGE2; inhibition, % at 25 µM; actives 0.52% (n = 260,000); AID 1422;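 active = percent inhibition above 40 after rounding to a whole number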;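 note: rat C6 glioma host cells with rolipram phosphodiesterase inhibitor present; the protocol text gives 20 µM as final concentration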
An asterisk follows results filed as active; x = not tested or not shown; ! = a repeat was not active. Most compounds without a hit are left out; they make up all but 1.9% or so of the library.

SMILES	S1P3 antag	S1P4 antagonist	EP2 modulator	Pf gametocyte	S1P4 ag	EP2 antag
O=C(C1CCCO1)N1N=C(c2cccs2)CC1c1ccc(F)cc1 (stereo not drawn)	x	x	18	x	x	14
O=C(NCC1(c2ccccc2)CCCC1)C1(c2ccccc2)CCCC1	x	-7	62*	x	1	3
Cc1cc2n(n1)C(c1ccccc1F)Nc1ccccc1-2 (stereo not drawn)	x	x	60	x	x	17
N#CC(C#N)=C1C=CC=CN1/C(=C\c1ccco1)C(=O)c1ccc(Br)cc1	3	9	-2	8	2	49*
CCSc1nc(C)nc2sc(C)c(C)c12	-11	-7	69*	-11	0	6
COc1cccc2c1C(=O)c1c(O)c3c(c(O)c1C2=O)C[C@](O)(C(=O)CO)C[C@@H]3O[C@@H]1C[C@H](N)[C@@H](O)[C@H](C)O1	x	x	31	x	x	40*
Cc1[nH]c2ccccc2c1-c1cc(-c2cc(-c3c(C)[nH]c4ccccc34)on2)no1	x	x	-23	x	x	47*
COc1ccc(OCC(=O)NC(=S)Nc2ccc(S(=O)(=O)Nc3cc(OC)nc(OC)n3)cc2)cc1	8	-8	-65	10	1	64*
Cc1ccc(O)c(CN(Cc2ccccn2)C2CC(C)(C)NC(C)(C)C2)c1	x	x	-12	x	x	4
Cn1cc([N+](=O)[O-])c(C(=O)Nc2cc(Oc3cccnc3)cc([N+](=O)[O-])c2)n1	x	31*	-41	7	-5	18
COCCNc1cc(C)nc2c(-c3ccc(OC)cc3)c(C)nn12	x	x	-37	x	x	x
CCOc1cc(C)nc(N2CCC(C(=O)Nc3ccccc3OCC)CC2)n1	10	5	92*!	x	1	-6
CCC(C(=O)N1CCC(n2nnc3cccnc32)CC1)c1ccccc1 (stereo not drawn)	x	x	19	x	x	9
COc1ccc2nc(C)cc(SCC(=O)N/N=C/c3ccc(O)c(O)c3)c2c1	-18	8	-80	-79	-1	6
CCc1ccc(S(=O)(=O)Nc2ccc(O)c3c(=O)cc(-c4ccccc4Cl)oc23)cc1	x	x	44	-7	x	20
O=C(COC(=O)CSc1ccc2ccccc2c1)NCc1ccc2c(c1)OCO2	-3	1	38	48*	1	9
O=C(C(Cc1ccccc1)N1C(=O)c2ccccc2C1=O)N1CCc2ccccc21 (stereo not drawn)	x	-6	64*	x	2	6
Cc1sc2nc(C3CC3)n3c(=O)n(CC(=O)N4CCC(C)CC4)nc3c2c1C	x	x	-21	x	x	x
COc1cccc2sc(Nc3nc(-c4cc5ccccc5oc4=O)cs3)nc12	-18	-19	-9	x	0	9
O=C(Cc1ccccn1)N1CCCC(n2nc(-c3cccs3)ccc2=O)C1 (stereo not drawn)	x	x	-10	x	x	x
COc1ccc(C(=O)Oc2ccc(/C=N/O)cc2)cc1	x	-4	7	40*	-1	7
CCOC(=O)c1c(CSC(=N)N)n(-c2ccc(C)cc2)c2cc(Br)c(OC(C)=O)cc12	x	4	-43	3	-2	127*
Cc1ccc(-n2nnc3c(=O)oc4ccccc4c32)cc1	2	-9	-17	x	0	86*
CCC(c1nnnn1C(C)(C)C)N(CCc1ccccc1C)Cc1cc2cc(C)ccc2[nH]c1=O (stereo not drawn)	x	x	65*	x	x	16
CC(C)N1CC=C2C(C1)C(c1ccc(Cl)cc1)C(C#N)=C(N)C2(C#N)C#N (stereo not drawn)	x	x	79*	x	x	10
SMILES	S1P3 antag	S1P4 antagonist	EP2 modulator	Pf gametocyte	S1P4 ag	EP2 antag
CCCC(=O)N1CCCC(c2nc3c(nnn3Cc3cc(C)ccc3C)c(=O)[nH]2)C1 (stereo not drawn)	x	x	64*	x	x	15
Cc1cc(OCC(=O)Nc2sc3c(c2C#N)CCC3)ccc1Cl	x	x	-16	x	x	29
CCC(c1nnnn1C(C)(C)C)N(CCc1ccccc1)Cc1cc2cc(C)c(C)cc2[nH]c1=O (stereo not drawn)	x	x	15	x	x	7
COc1ccc(-c2nc3cnccn3c2NC2CCCC2)cc1CO	x	x	-70	x	x	x
Cc1ccc2nc(NCc3ccccc3)c(C=NCc3cccnc3)c(=O)n2c1	10	6	49	-2	1	6
OC1C[C@H]2CC[C@@H](C1)N2CCCN1c2ccccc2Sc2ccc(Cl)cc21 (stereo partly drawn)	x	x	-16	x	x	47*
CC(C)n1c2ccccc2c2cc([N+](=O)[O-])ccc21	0	-14	65*	-14	-1	8
